# Data as given in article PMC5515408, “Sequence-specific DNA binding by MYC/MAX to low-affinity non-E-box motifs”.
# The full ranking holds about 5,000 sequences; the median of “log2 normalized fluorescence” is about 0.089, and the highest 2% start at about 0.81. Many of the other results were omitted from the sample, so the highest values are more common in it than they were.
# Biological target: MYC (p64);MAX (p21), in MYC:MAX (human;human, UniProt P01106-1;P61244-2 1-439;1-151, |)
# Test: protein-binding microarray (anti-MAX antibody); PBM: 15 mM Tris-HCl pH 7.5, 100 mM KCl, 0.075% NP40, 7.5 mM beta-mercaptoethanol, 375 ng/ul BSA, 8 ng/ul poly(dA-dT):(dA-dT), 550 ng complex, 60 min, room tempe; high values mean tight binding
# Conditions: protein: recombinant;recombinant; tags: 6xHis;6xHis; copies: 1;1; label: 3' end of printed strand (linker) attached to glass slide; dsDNA, one strand shown
# In short: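 Recombinant His-tagged human MYC:MAX or MAX:MAX dimers (550 ng, expressed in E. coli) were incubated for 60 min at room temperature in Tris-KCl buffer, pH 7.5, with NP40, BSA and poly(dA-dT) competitor. The custom Agilent glass array held ~5000 unique 12-nt sequences, each spotted in triplicate and made double-stranded by primer extension. Bound protein was detected with anti-MAX and secondary antibodies and scanned at 543 nm. Binding is reported as log2 normalized fluorescence.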
# MYC (p64);MAX (p21), in MYC:MAX, sequence (P01106 16-454, chain 1 of 2): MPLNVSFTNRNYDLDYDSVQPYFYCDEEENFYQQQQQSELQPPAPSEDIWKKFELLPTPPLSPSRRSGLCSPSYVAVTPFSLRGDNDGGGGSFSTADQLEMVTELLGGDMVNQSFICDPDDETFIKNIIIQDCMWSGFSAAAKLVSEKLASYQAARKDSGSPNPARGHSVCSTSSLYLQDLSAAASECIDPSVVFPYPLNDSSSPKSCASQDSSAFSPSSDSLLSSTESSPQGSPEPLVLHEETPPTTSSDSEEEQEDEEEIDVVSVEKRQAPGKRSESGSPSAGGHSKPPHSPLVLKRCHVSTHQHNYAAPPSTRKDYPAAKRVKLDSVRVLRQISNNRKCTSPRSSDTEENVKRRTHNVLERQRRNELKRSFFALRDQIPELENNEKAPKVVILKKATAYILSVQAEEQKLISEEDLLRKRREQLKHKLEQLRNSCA
# MYC (p64);MAX (p21), in MYC:MAX, sequence (P61244 other isoform, or with tags, fused parts or gaps |, chain 2 of 2): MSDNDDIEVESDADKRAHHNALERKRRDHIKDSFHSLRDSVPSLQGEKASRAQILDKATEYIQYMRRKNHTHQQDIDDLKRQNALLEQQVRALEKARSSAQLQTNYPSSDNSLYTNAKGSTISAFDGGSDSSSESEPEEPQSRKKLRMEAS
row,Sequence,binding signal
1,CCGGCAGTCACATGGTATTAATAGCTAAGATTACTATATCGACG,0.995 log2 normalized fluorescence
2,CCGGCTGACACTTAGTATTAATAGCTAAGATTACTATATCGACG,0.231 log2 normalized fluorescence
3,CCGGCTGATACGTGGTATTAATAGCTAAGATTACTATATCGACG,0.341 log2 normalized fluorescence
4,CCGGCTGAAGTTGTGTATTAATAGCTAAGATTACTATATCGACG,0.0113 log2 normalized fluorescence
5,CCGGCGCGCACGTGGTATTAATAGCTAAGATTACTATATCGACG,0.813 log2 normalized fluorescence
6,CCGGCTGAGGTTTGGTATTAATAGCTAAGATTACTATATCGACG,-0.0536 log2 normalized fluorescence
7,CCGGCTGATTTAATGTATTAATAGCTAAGATTACTATATCGACG,0.0643 log2 normalized fluorescence
8,CCGGCCGACGCGTGGTATTAATAGCTAAGATTACTATATCGACG,0.626 log2 normalized fluorescence
9,CCGGCTGTCACGTGGAATTAATAGCTAAGATTACTATATCGACG,0.766 log2 normalized fluorescence
10,CCGGCTGATGAGACGTATTAATAGCTAAGATTACTATATCGACG,-0.0198 log2 normalized fluorescence
11,CCGGCCTACACGTGGTGTTAATAGCTAAGATTACTATATCGACG,0.779 log2 normalized fluorescence
12,CCGGCTACTACGTGGTATTAATAGCTAAGATTACTATATCGACG,0.34 log2 normalized fluorescence
13,CCGGCAAGTTTAAGCCGTTAATAGCTAAGATTACTATATCGACG,0.00903 log2 normalized fluorescence
14,CCGGCTGAAGGGCAGTATTAATAGCTAAGATTACTATATCGACG,-0.0227 log2 normalized fluorescence
15,CCGGCTGCCACGTGGAATTAATAGCTAAGATTACTATATCGACG,0.873 log2 normalized fluorescence
16,CCGGCTGAGTGTGAGTATTAATAGCTAAGATTACTATATCGACG,0.101 log2 normalized fluorescence
17,CCGGCCGACACCTGTTATTAATAGCTAAGATTACTATATCGACG,0.432 log2 normalized fluorescence
18,CCGGCTGAAGATGTGTATTAATAGCTAAGATTACTATATCGACG,0.0913 log2 normalized fluorescence
19,CCGGCAGACACTTGGTATTAATAGCTAAGATTACTATATCGACG,0.421 log2 normalized fluorescence
20,CCGGCTCACACGGGTTATTAATAGCTAAGATTACTATATCGACG,0.461 log2 normalized fluorescence
21,CCGGCTGAAAAGCGGTATTAATAGCTAAGATTACTATATCGACG,0.0993 log2 normalized fluorescence
22,CCGGCTGACCCCGTGTATTAATAGCTAAGATTACTATATCGACG,0.42 log2 normalized fluorescence
23,CCGGCTGACACGAGGTATTAATAGCTAAGATTACTATATCGACG,0.625 log2 normalized fluorescence
24,CCGGCTGATAACAGGTATTAATAGCTAAGATTACTATATCGACG,-0.0157 log2 normalized fluorescence
25,CCGGCTGAGTCCGCGTATTAATAGCTAAGATTACTATATCGACG,0.0725 log2 normalized fluorescence
26,CCGGCTGACACGTCTTATTAATAGCTAAGATTACTATATCGACG,0.308 log2 normalized fluorescence
27,CCGGCTGACGTACGGTATTAATAGCTAAGATTACTATATCGACG,0.112 log2 normalized fluorescence
28,CCGGCTTAATCGTGGTATTAATAGCTAAGATTACTATATCGACG,0.374 log2 normalized fluorescence

row,Sequence,binding signal
1,CCGGCTGAACTCGCGTATTAATAGCTAAGATTACTATATCGACG,0.276 log2 normalized fluorescence
2,CCGGCTGACCAGTTGTATTAATAGCTAAGATTACTATATCGACG,0.159 log2 normalized fluorescence
3,CCGGCTCACACGTCGTATTAATAGCTAAGATTACTATATCGACG,0.506 log2 normalized fluorescence
4,CCGGCTGACACGTGACGTTAATAGCTAAGATTACTATATCGACG,0.654 log2 normalized fluorescence
5,CCGGCTGACAGCAAGTATTAATAGCTAAGATTACTATATCGACG,0.286 log2 normalized fluorescence
6,CCGGCTGAAGGATGGTATTAATAGCTAAGATTACTATATCGACG,0.0538 log2 normalized fluorescence
7,CCGGCTGACACGTGTTGTTAATAGCTAAGATTACTATATCGACG,0.83 log2 normalized fluorescence
8,CCGGCTGAGCACACGTATTAATAGCTAAGATTACTATATCGACG,0.338 log2 normalized fluorescence
9,CCGGCTGACCACCCGTATTAATAGCTAAGATTACTATATCGACG,0.348 log2 normalized fluorescence
10,CCGGCTGACGCTTTGTATTAATAGCTAAGATTACTATATCGACG,0.148 log2 normalized fluorescence
11,CCGGCTGATCCCGCGTATTAATAGCTAAGATTACTATATCGACG,0.218 log2 normalized fluorescence
12,CCGGCTTGCACGTGGTTTTAATAGCTAAGATTACTATATCGACG,0.716 log2 normalized fluorescence
13,CCGGCTCTTACGTGGTATTAATAGCTAAGATTACTATATCGACG,0.358 log2 normalized fluorescence
14,CCGGCTGACACGTAGCATTAATAGCTAAGATTACTATATCGACG,0.484 log2 normalized fluorescence
15,CCGGCTAGCACGTGTTTTTAATAGCTAAGATTACTATATCGACG,0.813 log2 normalized fluorescence
16,CCGGCTGAACTCGAGTATTAATAGCTAAGATTACTATATCGACG,0.253 log2 normalized fluorescence
17,CCGGCCGACACGGCGTATTAATAGCTAAGATTACTATATCGACG,0.161 log2 normalized fluorescence
18,CCGGCTGACCTCTGGTATTAATAGCTAAGATTACTATATCGACG,-0.0273 log2 normalized fluorescence
19,CCGGCAGACAAGTGCTATTAATAGCTAAGATTACTATATCGACG,0.353 log2 normalized fluorescence
20,CCGGCTGATCGGCGGTATTAATAGCTAAGATTACTATATCGACG,0.0519 log2 normalized fluorescence
21,CCGGCTGATACACGGTATTAATAGCTAAGATTACTATATCGACG,0.262 log2 normalized fluorescence
22,CCGGCTGACCGCGGGTATTAATAGCTAAGATTACTATATCGACG,0.33 log2 normalized fluorescence
23,CCGGCTCCAACGTGGTATTAATAGCTAAGATTACTATATCGACG,0.579 log2 normalized fluorescence
24,CCGGCTGACACGTGTCGTTAATAGCTAAGATTACTATATCGACG,0.947 log2 normalized fluorescence
25,CCGGCTGAACAAGGGTATTAATAGCTAAGATTACTATATCGACG,0.093 log2 normalized fluorescence
26,CCGGCTGACACGTGGTCTTAATAGCTAAGATTACTATATCGACG,1.02 log2 normalized fluorescence
27,CCGGCGTCCACGTGGTATTAATAGCTAAGATTACTATATCGACG,0.808 log2 normalized fluorescence
